Assay results as given in PubChem BioAssay.
Several values for one entry are separate records, joined by “and”; a condition that tells them apart may be missing. Identical values can stand only once. Activity calls are given as the source filed them.

What was measured:
[1] = test system: Plasmodium falciparum Sir2 (PF13_0152, Sir2A); test: pfSir2 binders on small-molecule microarrays, primary screen, biochemical, small-molecule microarray, 635 nm fluorescence (AID 1098); details: small-molecule microarray binding, fluorescence 635 nm; higher = more signal;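 also: score merges spot fluorescence intensity with its signal-to-noise ratio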
[2] = small-molecule microarray binders of probe aDKK1, primary screen, biochemical, biotinylated probe, 635/667 nm fluorescence (AID 1099); details: higher = more signal;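 also: score merges 667nm spot fluorescence with signal to noise across triplicate slides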
[3] = small-molecule microarray binders of probe aCHRDL2, primary screen, biochemical, biotinylated probe, 635/667 nm fluorescence (AID 1100); details: higher = more signal
[4] = splicing luciferase reporter signal modulators, primary screen, spliceosome inhibition project, cell-based, HEK293, splice +/- reporter (AID 1101); details: luminescence, 24 h, higher = more signal, called active from +8 up or from −8 down;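 also: HEK293 cells carrying a splicing-competent luciferase reporter gene; test concentration not given here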
[5] = target: Fibroblast growth factor 10 (Homo sapiens) (UniProt O15520); test: FGF10 binders on small-molecule microarrays, primary screen, biochemical, small-molecule microarray, 635 nm fluorescence (AID 1102); details: FGF10 binding, fluorescence 635 nm, higher = more signal
Fibroblast growth factor 10 (Homo sapiens), sequence (O15520 whole entry, looked up): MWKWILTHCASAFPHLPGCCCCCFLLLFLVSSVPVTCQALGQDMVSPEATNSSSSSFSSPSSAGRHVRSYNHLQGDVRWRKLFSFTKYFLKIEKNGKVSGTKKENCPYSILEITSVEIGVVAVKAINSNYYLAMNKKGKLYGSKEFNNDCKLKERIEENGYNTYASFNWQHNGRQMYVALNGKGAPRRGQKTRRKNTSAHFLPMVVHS

[6] = test system: glycogen synthase kinase-3 (GSK3A per assay name; protocol says GSK3B); test: GSK3 binders on small-molecule microarrays, primary screen, biochemical, small-molecule microarray, 635 nm fluorescence, GSK3A (AID 1103); details: small-molecule microarray binding, fluorescence 635 nm; higher = more signal; also: the record names both GSK3A and GSK3B
[7] = target: Epidermal growth factor receptor (Homo sapiens) (UniProt P00533); test: EGFR binders on small-molecule microarrays, primary screen, biochemical, small-molecule microarray, 635 nm fluorescence (AID 1104); details: EGFR binding, higher = more signal;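 also: score merges 667 nm emission intensity with spot signal to noise over triplicate slides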
Epidermal growth factor receptor (Homo sapiens), sequence (P00533 whole entry, looked up): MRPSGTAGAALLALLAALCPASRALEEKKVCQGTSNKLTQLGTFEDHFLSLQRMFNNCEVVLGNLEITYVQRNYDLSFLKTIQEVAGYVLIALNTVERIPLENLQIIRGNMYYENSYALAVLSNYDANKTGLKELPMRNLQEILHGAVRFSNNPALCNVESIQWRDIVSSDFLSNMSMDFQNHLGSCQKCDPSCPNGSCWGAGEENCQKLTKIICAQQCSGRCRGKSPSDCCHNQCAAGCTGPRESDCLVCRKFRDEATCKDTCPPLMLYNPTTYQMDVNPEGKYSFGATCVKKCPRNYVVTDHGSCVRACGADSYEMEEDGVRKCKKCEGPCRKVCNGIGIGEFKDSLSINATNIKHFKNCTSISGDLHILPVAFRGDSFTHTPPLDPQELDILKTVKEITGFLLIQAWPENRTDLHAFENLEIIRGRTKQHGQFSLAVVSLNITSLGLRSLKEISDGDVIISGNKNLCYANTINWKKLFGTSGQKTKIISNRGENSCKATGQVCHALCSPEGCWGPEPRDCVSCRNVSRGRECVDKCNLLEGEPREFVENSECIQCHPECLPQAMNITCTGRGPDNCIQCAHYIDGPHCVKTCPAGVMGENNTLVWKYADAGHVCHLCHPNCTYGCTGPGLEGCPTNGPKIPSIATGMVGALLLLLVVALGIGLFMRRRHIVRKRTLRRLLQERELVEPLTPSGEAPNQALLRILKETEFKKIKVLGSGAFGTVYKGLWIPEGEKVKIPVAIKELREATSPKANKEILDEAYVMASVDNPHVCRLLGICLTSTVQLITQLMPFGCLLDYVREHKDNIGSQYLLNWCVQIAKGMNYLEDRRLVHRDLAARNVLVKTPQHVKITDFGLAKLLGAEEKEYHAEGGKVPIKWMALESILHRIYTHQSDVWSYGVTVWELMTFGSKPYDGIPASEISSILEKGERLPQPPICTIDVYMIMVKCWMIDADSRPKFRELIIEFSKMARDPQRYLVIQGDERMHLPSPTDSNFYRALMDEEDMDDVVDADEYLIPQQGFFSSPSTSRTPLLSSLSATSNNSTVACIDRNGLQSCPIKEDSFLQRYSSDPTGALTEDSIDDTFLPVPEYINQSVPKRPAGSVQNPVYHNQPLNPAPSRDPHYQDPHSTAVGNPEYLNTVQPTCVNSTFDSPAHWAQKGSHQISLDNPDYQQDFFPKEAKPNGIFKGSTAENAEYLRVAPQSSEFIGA

[8] = target: Follistatin-related protein 3 (Homo sapiens) (UniProt O95633); test: FSTL3 binders on small-molecule microarrays, primary screen, biochemical, small-molecule microarray, 635 nm fluorescence (AID 1105); details: FSTL3 binding, higher = more signal;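 also: score merges emission near 667 nm and signal to noise per printed spot across three slides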
Follistatin-related protein 3 (Homo sapiens), sequence (O95633 whole entry, looked up): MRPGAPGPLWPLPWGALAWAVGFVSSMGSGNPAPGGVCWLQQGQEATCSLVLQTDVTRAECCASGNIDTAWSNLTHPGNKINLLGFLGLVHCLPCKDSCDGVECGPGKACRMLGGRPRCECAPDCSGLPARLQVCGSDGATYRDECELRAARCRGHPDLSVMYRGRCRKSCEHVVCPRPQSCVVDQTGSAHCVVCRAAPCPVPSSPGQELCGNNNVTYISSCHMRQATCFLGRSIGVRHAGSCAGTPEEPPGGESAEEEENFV

[9] = target: Dickkopf-related protein 1 (Homo sapiens) (UniProt O94907); test: DKK1 binders on small-molecule microarrays, primary screen, biochemical, small-molecule microarray, 635 nm fluorescence scan (AID 1106); details: DKK1 binding, higher = more signal;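 also: score merges emission near 667 nm with signal to noise over three replicate slides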
Dickkopf-related protein 1 (Homo sapiens), sequence (O94907 whole entry, looked up): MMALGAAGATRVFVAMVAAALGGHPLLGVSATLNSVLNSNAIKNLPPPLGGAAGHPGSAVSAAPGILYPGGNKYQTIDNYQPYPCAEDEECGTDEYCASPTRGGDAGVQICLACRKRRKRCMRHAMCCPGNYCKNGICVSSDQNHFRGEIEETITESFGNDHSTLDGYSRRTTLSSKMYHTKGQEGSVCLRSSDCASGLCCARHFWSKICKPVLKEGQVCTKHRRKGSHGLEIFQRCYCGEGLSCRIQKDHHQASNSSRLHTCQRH

[10] = test system: Inhibin beta A chain (activin A); test: INHBA (activin A) binders on microarrays, primary screen, biochemical, small-molecule microarray, 635 nm fluorescence scan (AID 1107); details: small-molecule microarray binding, higher = more signal;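 also: mouse activin A protein probed at 4.33 µg/mL on printed slides; score merges bound-protein fluorescence near 667 nm with spot signal-to-noise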
[11] = test system: Human papillomavirus type 1a protein E7 (residues 44-93); test: HPV1a E7 fragment binders on microarrays, primary screen, biochemical, small-molecule microarray, residues 44-93, 635 nm fluorescence (AID 1108); details: small-molecule microarray binding, fluorescence 635 nm; higher = more signal;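 also: E7 fragment applied at 1 µg/mL in TBST for 1 h at 4 C; score combines spot fluorescence with its signal to noise ratio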
[12] = modulators of HCV replicon luciferase signal, primary screen, HCV replication inhibitor project, Huh7 cells, luciferase reporter (AID 1109); details: 48 h, higher = more signal;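 also: huh7 hepatoma cells harbouring a luciferase neomycin HCV replicon reporter; luciferase luminescence as measure of HCV replicon replication; test concentration not given here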
[13] = target: Left-right determination factor 2 (Homo sapiens) (UniProt O00292); test: LEFTY2 binders on small-molecule microarrays, primary screen, biochemical, small-molecule microarray, 635 nm fluorescence scan (AID 1110); details: LEFTY2 binding, higher = more signal
Left-right determination factor 2 (Homo sapiens), sequence (O00292 whole entry, looked up): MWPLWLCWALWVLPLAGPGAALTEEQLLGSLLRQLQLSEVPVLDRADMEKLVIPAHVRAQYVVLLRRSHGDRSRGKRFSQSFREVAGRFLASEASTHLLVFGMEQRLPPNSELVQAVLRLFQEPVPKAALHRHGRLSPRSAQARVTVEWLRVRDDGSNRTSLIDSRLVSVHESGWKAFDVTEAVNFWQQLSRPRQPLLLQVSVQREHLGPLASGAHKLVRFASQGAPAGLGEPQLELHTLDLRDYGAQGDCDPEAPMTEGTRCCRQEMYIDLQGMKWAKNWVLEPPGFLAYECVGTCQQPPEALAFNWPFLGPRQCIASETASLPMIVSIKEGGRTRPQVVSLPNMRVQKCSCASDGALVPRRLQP

[14] = target: Calmodulin-1 (Homo sapiens) (UniProt P0DP23); test: CALM1 binders on microarrays, EGTA buffer, profiling panel, biochemical, small-molecule microarray, Cy5-labelled CALM1 (AID 1111); details: Cy5-CALM1 binding fluorescence, higher = more signal;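 also: labelled calmodulin applied in Tris saline Tween buffer holding calcium plus EGTA and DTT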
[15] = target: Calmodulin-1 (Homo sapiens) (UniProt P0DP23); test: calcium-bound CALM1 binders on microarrays, profiling panel, artefact control for SMM control-protein annotation, biochemical, small-molecule microarray, Cy5-labelled CALM1, plus calcium (AID 1112); details: Cy5-CALM1 binding fluorescence, higher = more signal;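 also: score merges spot fluorescence with signal to noise from triplicate slides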
[16] = small-molecule microarray binders of probe aWnt5a, primary screen, biochemical, biotinylated probe, 635/667 nm fluorescence (AID 1113); details: higher = more signal;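 also: score merges 667 nm fluorescence intensity with signal-to-noise per printed feature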
[17] = small-molecule microarray binders of probe aShh, primary screen, biochemical, biotinylated probe, 635/667 nm fluorescence (AID 1114); details: higher = more signal;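 also: probe is biotin-labelled aShh protein from a stem cell growth factor screen; measures binding of labelled protein to compounds printed on the slide; score merges feature fluorescence at 667 nm with signal-to-noise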
[18] = small-molecule microarray binders of probe aNog, primary screen, biochemical, biotinylated probe, 635/667 nm fluorescence (AID 1115); details: higher = more signal;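 also: probe is biotinylated aNog protein used at 0.15 µg/mL for 1 h at 4 C; z-score combines 667 nm fluorescence of each spot with its signal to noise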
[19] = target: Torsin-1A-interacting protein 1 (Homo sapiens) (UniProt Q5JTV8); test: LAP1 binders from COS7 cell lysate, primary screen, small-molecule microarray, 635/667 nm fluorescence (AID 1116); details: COS7-hLAP1 lysate binding, 635 nm fluorescence, higher = more signal
Torsin-1A-interacting protein 1 (Homo sapiens), sequence (Q5JTV8 whole entry, looked up): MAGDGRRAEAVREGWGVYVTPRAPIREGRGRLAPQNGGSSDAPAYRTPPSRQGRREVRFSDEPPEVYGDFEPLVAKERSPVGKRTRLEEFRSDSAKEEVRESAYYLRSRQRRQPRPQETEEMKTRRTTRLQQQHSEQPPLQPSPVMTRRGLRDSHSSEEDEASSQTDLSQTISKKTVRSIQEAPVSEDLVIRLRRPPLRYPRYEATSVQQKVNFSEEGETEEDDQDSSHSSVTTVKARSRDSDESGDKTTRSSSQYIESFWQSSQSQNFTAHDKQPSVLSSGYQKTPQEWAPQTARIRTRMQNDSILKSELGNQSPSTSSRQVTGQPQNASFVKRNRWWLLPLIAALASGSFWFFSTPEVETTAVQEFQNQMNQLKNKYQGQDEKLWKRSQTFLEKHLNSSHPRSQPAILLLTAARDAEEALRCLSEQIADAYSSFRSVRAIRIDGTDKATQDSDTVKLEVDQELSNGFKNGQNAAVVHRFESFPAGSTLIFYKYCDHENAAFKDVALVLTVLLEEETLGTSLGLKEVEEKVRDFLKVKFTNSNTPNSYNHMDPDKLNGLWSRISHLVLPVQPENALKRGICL

[20] = target: Alpha-bungarotoxin (Bungarus multicinctus) (UniProt P60615); test: alpha-bungarotoxin binders on microarray, profiling panel, artefact control for SMM control protein annotation, biochemical, small-molecule microarray, Alexa647 label, 635/667 nm fluorescence (AID 1117); details: alpha-BTX-A647 binding fluorescence, higher = more signal
Alpha-bungarotoxin (Bungarus multicinctus), sequence (P60615 whole entry, looked up): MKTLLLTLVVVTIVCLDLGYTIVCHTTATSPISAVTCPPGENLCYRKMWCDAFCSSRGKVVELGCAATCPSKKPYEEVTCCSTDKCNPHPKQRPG

Row | SMILES | composite z-score [1] | composite z-score [2] | composite z-score [3] | z-score [4] | composite z-score [5] | composite z-score [6] | composite z-score [7] | composite z-score [8] | composite z-score [9] | composite z-score [10] | composite z-score [11] | z-score [12] | composite z-score [13] | composite z-score [14] | composite z-score [15] | composite z-score [16] | composite z-score [17] | composite z-score [18] | composite z-score [19] | composite z-score [20]
1 | C=CCN(C(=O)C(c1cccs1)N(C(=O)/C=C\C(=O)O)c1ccc(CCO)cc1)C(C)(C)C (stereo not given) | -0.202 and 0.938 | -0.123 and 0.0381 | 0.274 and 1.05 | -0.14 (inactive) and 0.253 (inactive) | -0.99 and -2.19 | -0.265 and -0.746 | -1.41 and -1.91 | -1.76 and -2.36 | -2.48 and -2.7 | -1.03 and -2.06 | -1.51 and -0.35 | -0.18 and 0.135 | -3.2 and -3.93 | 0.295 and 0.0738 | 1.1 and 0.871 | -0.148 and -0.27 | -0.0035 and 0.568 | 1.1 and -0.0102 | 3.3 and 2.33 | -0.263 and -1.06
2 | C=CCN(C(=O)C1N(c2ccc(CCO)cc2)C(=O)C2C(C(=O)O)C3C=CC21O3)c1ccc(OC)cc1 (stereo not given) | 1.07 and -0.0141 | -0.0654 and -0.638 | 0.581 and 0.683 | 0.119 (inactive) and -0.374 (inactive) | -0.0665 and -1.53 | -0.313 and -1.1 | -1.33 and -1.47 | -1.01 and -0.528 | -1.35 and -0.641 | -2.09 and -3.41 | -0.178 and -3.84 | 0.174 and 0.383 | -1.59 and -1.27 | -0.394 and -0.181 | -0.702 and 0.0188 | -0.154 and -0.285 | 0.0899 and -0.239 | -0.172 and 0.0343 | -0.447 and 0.206 | -0.102 and -0.62
3 | CC(C)C(=O)N[C@@H]1CCCN1C(=O)C=Cc1ccccc1 | 0.98 | -0.311 | -0.469 | 0.655 (inactive) | 0.419 | 0.883 | 0.432 | 0.709 | 0.47 | -0.172 | 0.734 | -1.05 | 0.85 | 0.0331 | -1.12 | -0.0704 | -0.138 | 0.173 | 0.587 | 0.289
4 | CC(C)[Si]1(C(C)C)OCc2cc(CCCc3cc4c(c(CCc5ccccc5)n3)[Si](C(C)C)(C(C)C)OC4)nc(CCc3ccccc3)c21 | -1.24 and 0.202 | -0.181 and -0.246 | 0.057 and -0.55 | -1.52 (inactive) and 0.459 (inactive) | -0.0405 and 0.57 | -0.0221 and 0.559 | 0.327 and 0.456 | -0.291 and 0.745 | -0.106 and 0.458 | 0.557 and 0.0127 | 0.206 and 0.469 | -1.17 and -0.347 | 0.0155 and 0.497 | -0.372 and -0.238 | 0.797 and -0.487 | -0.152 and -0.148 | -0.27 and 0.0141 | -0.139 and -0.0168 | -0.421 and 0.248 | -1.36 and 0.0493
5 | C=CCN(C(=O)C1N(C(C)(C)CO)C(=O)C2C(C(=O)O)C3C=CC21O3)c1ccc(OC)cc1 (stereo not given) | -0.138 and 0.012 | 0.0931 and -0.0192 | 1.23 and 1.02 | -1.01 (inactive) and 0.0922 (inactive) | -0.966 and -2.03 | -0.751 and -1.28 | -1.84 and -1.43 | -2.02 and -2.33 | -4.14 and -3.71 | -1.01 and -5.89 | -0.391 and -1.24 | 1.82 and -0.0108 | -2 and -4.13 | -0.547 and -0.928 | 0.455 and -0.116 | -0.256 and -0.116 | 0.0611 and -0.283 | 0.265 and -0.0827 | 1.86 and -0.125 | -2.34 and -2.48
6 | O=c1n(-c2ccccc2)c(=O)n2n1CC[C@@H]1C(=NOC[C@@H](O)COCc3ccco3)[C@H]3O[C@H]3[C@@H](O)[C@@H]12 | 0.981 and 1.38 | -0.418 and -0.503 | -0.929 and -0.662 | -1.51 (inactive) and 0.0711 (inactive) | 0.526 and -0.556 | 0.605 and -0.449 | 0.634 and 0.518 | 0.973 and 0.426 | 1.24 and 0.48 | 0.467 and 0.442 | 0.334 and -1.78 | 0.273 and -3.95 | 0.549 and 0.474 | -0.288 and -0.601 | -1.31 and -0.958 | -0.0659 and -0.0276 | -0.367 and -0.0035 | -0.261 and -0.0733 | 0.721 and 0.223 | 0.719 and 0.0807
7 | COC(=O)C1=C(C)N(Cc2ccccc2)[C@]23O[C@](C(=O)OC)(C(=O)N2[C@@H]1c1ccccc1)[C@H]1C(=O)N(c2ccccc2)C(=O)[C@H]13 | 0.224 and 0.295 | -0.0965 and 0.134 | -0.362 and -0.418 | 0.0537 (inactive) and -0.654 (inactive) | 0.775 and 1.09 | 0.989 and 0.463 | 0.367 and 0.392 | 0.514 and 0.835 | 0.629 and 0.666 | 0.111 and -0.155 | -0.167 and 0.131 | -0.716 and -0.479 | 0.688 and 0.613 | 0.361 and -0.212 | -0.298 and -0.362 | -0.197 and -0.0882 | -0.304 and -0.0066 | -0.341 and 0.0299 | -0.233 and 0.633 | 1.34 and 1.08
8 | C=C(C)C(=O)OC[C@@H]1CN2[C@@H](CC[C@@H](C)[C@@H]2c2ccc(Br)cc2)C(=O)O1 | 0.913 | -0.199 | -0.374 | -0.46 (inactive) | 0.634 | 0.399 | 0.263 | 1.08 | 0.872 | 0.984 | 0.854 | 0.867 | 0.891 | -0.265 | -0.157 | -0.109 | 0.0684 | -0.259 | 0.183 | 0.548
9 | CC(C)=NO[C@@H](C)c1cc(-c2c(C)cc(C)cc2C)no1 | 0.624 | -0.0037 | 0.0373 | -1.47 (inactive) | 0.0369 | -0.166 | -0.0855 | -0.234 | -0.289 | 0.952 | -0.379 | -0.527 | 0.192 | -0.35 | -0.264 | -0.152 | 0.0899 | -0.242 | 0.1 | 0.282
10 | C=CCN(Cc1ccccc1)C(=O)C1N(C(C)(C)CO)C(=O)C2C(C(=O)O)C3C=CC21O3 (stereo not given) | 0.107 and 0.29 | -0.135 and -0.486 | 0.708 and 0.849 | 0.0525 (inactive) and 0.382 (inactive) | -1.46 and -2 | -0.767 and -1.51 | -2.64 and -1.86 | -1.45 and -1.73 | -2.3 and -1.58 | -4.6 and -2.88 | -1.71 and -2.2 | -1.39 and 0.81 | -2.75 and -1.49 | -0.23 and -0.697 | 1.19 and 0.132 | -0.202 and -0.224 | -0.138 and -0.206 | 0.196 and -0.47 | 0.148 and -1.17 | -2.89 and -1.25
11 | CC(C)CON=C1C[C@@H](O)[C@@H](O)[C@@H]2[C@@H]3C(=O)N(c4cccc(Oc5ccccc5)c4)C(=O)[C@@H]3CC[C@H]12 | 0.0512 | -0.354 | -0.712 | -0.00485 (inactive) | 0.357 | 0.278 | 0.338 | 0.571 | 0.661 | -0.15 | 0.529 | 0.802 | 0.432 | 0.401 | -0.201 | -0.0269 | -0.0553 | -0.5 | 0.357 | 0.162
